Experimental data reported in the supplement of paper PMC11732987, “Enantioselective OTUD7B fragment discovery through chemoproteomics screening and high-throughput optimisation” (Communications Chemistry, 2025).

Tests used:
Assay in all cases: log2 ratio of Biotin-Ahx-Ub-VS probe labelling (fragment/DMSO); higher = less target engagement (more negative = stronger competition), active = hit call of the paper (q ≤ 0.05, log2 ratio ≤ -1)
Conditions in all cases: compound concentration: 200 uM; treatment time: 3 h
USP34 = USP34 (UniProt Q70CQ2)
USP34, sequence (Q70CQ2 whole entry, the tested form may be a part): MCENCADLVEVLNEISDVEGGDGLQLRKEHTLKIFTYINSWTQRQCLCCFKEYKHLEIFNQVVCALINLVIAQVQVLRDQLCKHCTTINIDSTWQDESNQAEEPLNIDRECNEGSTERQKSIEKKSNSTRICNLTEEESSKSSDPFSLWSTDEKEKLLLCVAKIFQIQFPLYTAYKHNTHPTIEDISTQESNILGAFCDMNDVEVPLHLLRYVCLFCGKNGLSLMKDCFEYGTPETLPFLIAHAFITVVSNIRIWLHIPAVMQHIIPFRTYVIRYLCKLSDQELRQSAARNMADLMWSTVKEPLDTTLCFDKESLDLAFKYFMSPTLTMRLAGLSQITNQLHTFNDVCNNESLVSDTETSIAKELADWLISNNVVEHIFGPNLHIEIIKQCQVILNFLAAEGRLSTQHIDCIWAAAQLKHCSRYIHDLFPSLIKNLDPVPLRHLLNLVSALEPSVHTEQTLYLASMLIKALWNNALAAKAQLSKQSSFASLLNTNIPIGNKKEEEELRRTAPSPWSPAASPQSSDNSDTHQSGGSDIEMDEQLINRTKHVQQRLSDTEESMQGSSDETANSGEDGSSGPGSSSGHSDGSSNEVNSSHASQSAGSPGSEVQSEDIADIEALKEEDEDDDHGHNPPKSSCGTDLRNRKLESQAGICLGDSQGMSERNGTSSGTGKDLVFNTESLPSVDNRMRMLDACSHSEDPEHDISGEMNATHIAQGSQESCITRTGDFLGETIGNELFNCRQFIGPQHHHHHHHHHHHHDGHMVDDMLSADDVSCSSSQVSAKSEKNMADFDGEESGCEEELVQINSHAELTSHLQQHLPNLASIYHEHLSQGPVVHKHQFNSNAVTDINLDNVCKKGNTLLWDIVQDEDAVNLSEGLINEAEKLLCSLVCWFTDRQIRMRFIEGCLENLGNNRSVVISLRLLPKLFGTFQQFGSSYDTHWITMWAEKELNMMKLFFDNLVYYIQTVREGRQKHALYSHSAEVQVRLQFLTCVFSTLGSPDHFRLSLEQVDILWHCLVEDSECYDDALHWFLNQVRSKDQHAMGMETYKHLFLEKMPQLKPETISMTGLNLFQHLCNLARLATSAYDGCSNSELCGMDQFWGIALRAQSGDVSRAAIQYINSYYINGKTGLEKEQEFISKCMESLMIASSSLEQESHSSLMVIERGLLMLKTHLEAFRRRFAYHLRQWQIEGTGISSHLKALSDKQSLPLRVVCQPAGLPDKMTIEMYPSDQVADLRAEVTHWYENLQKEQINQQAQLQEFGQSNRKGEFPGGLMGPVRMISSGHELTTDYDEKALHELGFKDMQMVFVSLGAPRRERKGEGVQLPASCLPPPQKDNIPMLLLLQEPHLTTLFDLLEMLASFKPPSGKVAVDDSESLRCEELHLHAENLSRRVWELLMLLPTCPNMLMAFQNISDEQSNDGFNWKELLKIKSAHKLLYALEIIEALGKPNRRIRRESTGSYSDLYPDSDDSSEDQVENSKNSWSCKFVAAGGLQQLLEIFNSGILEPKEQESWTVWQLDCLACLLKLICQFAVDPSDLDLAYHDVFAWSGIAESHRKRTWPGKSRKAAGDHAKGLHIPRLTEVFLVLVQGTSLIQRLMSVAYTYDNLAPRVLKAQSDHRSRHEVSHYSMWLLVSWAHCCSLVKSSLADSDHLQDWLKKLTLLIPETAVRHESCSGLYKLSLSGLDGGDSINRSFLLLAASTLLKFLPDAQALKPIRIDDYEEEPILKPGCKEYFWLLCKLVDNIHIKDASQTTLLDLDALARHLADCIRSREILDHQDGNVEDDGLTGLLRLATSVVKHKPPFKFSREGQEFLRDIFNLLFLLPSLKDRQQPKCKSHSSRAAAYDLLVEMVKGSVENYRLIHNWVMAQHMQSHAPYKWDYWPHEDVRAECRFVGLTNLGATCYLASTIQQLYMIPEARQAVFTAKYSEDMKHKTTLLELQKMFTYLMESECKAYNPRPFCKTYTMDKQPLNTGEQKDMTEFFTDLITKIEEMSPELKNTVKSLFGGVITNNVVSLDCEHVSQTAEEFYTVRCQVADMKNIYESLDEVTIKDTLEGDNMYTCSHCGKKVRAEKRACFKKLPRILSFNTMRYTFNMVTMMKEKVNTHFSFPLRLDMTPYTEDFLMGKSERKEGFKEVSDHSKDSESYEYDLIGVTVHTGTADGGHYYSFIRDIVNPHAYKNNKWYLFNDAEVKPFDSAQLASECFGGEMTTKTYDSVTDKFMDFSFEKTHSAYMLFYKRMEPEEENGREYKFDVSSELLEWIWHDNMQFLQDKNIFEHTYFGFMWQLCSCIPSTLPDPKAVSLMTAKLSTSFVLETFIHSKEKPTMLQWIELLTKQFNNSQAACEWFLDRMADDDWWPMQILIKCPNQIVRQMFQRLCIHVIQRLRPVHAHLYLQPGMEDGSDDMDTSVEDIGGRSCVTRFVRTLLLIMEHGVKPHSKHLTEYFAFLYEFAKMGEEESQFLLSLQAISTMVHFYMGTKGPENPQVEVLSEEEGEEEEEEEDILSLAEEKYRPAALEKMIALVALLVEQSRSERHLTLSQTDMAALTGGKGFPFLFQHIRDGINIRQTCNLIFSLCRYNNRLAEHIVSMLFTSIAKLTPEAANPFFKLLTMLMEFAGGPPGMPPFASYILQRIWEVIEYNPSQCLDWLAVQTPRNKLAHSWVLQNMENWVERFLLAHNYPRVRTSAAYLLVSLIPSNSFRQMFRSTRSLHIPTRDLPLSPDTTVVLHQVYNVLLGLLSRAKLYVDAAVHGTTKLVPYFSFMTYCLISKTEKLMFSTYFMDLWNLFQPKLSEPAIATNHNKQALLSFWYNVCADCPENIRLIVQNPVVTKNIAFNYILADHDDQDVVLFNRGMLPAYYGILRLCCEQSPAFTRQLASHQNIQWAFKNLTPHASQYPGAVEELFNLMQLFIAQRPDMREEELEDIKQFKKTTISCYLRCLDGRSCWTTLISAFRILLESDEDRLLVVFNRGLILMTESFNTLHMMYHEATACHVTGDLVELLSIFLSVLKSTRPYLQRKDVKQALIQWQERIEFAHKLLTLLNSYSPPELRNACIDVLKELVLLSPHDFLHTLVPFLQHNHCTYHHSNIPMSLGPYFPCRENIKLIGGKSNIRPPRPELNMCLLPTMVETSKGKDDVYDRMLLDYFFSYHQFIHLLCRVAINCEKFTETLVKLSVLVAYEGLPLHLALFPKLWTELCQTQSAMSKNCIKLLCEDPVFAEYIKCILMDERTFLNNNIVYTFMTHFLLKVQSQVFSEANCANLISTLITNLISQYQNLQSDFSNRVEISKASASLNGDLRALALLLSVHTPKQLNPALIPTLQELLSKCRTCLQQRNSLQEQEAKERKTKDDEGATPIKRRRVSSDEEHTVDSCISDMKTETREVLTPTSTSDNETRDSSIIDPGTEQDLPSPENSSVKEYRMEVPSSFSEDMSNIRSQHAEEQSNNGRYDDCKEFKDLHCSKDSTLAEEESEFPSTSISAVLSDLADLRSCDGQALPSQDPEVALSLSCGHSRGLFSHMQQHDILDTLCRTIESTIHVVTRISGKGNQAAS
Outline: (§1)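 Triplicate samples of HEK293T lysate, 495 µg each, received fragment at 200 µM or vehicle for 3 h, followed by Biotin-Ahx-Ub-VS (0.5 µM final) for 1 h. After NeutrAvidin enrichment of labelled DUBs and LysC/trypsin digestion, peptides were run by diaPASEF LC-MS/MS. The values are average log2 fragment/vehicle ratios from global-median-normalised Spectronaut label-free quantities, tested by unpaired t-test on proteins having ≥2 unique peptides.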

USP36 = target: T1, USP36 (UniProt Q9P275)
T1 sequence (whole entry): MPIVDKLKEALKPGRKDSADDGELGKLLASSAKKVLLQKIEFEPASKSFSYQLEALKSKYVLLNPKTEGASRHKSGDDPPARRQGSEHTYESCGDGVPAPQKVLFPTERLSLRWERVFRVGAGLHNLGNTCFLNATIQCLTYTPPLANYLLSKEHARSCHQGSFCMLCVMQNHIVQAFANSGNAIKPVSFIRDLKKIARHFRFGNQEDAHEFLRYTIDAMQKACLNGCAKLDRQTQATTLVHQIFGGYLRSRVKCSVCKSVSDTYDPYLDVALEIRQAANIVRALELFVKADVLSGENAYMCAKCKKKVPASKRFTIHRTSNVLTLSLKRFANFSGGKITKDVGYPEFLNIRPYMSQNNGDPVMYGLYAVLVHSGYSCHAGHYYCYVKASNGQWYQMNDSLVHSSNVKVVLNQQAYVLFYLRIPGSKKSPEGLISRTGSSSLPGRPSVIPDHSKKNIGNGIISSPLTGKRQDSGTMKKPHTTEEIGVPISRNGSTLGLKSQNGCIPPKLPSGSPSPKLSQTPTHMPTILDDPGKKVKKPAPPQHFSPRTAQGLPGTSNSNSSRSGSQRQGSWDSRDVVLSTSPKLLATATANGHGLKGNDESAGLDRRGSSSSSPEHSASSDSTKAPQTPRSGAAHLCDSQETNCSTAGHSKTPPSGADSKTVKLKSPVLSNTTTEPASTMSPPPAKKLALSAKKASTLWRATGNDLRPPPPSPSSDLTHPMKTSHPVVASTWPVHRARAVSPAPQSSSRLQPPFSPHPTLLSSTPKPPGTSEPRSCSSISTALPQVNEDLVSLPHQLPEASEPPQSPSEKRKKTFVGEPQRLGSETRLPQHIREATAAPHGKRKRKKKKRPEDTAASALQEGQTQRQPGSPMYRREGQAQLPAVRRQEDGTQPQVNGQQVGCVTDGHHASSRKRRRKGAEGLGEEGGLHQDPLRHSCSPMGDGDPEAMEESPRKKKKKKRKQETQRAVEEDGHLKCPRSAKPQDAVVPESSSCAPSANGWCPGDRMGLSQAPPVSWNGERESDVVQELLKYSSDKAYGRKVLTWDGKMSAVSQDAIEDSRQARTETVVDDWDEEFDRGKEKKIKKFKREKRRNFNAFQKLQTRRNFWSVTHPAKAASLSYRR
Outline: as §1

USP38 = target: T2, USP38 (UniProt Q8NB14)
T2 sequence (whole entry): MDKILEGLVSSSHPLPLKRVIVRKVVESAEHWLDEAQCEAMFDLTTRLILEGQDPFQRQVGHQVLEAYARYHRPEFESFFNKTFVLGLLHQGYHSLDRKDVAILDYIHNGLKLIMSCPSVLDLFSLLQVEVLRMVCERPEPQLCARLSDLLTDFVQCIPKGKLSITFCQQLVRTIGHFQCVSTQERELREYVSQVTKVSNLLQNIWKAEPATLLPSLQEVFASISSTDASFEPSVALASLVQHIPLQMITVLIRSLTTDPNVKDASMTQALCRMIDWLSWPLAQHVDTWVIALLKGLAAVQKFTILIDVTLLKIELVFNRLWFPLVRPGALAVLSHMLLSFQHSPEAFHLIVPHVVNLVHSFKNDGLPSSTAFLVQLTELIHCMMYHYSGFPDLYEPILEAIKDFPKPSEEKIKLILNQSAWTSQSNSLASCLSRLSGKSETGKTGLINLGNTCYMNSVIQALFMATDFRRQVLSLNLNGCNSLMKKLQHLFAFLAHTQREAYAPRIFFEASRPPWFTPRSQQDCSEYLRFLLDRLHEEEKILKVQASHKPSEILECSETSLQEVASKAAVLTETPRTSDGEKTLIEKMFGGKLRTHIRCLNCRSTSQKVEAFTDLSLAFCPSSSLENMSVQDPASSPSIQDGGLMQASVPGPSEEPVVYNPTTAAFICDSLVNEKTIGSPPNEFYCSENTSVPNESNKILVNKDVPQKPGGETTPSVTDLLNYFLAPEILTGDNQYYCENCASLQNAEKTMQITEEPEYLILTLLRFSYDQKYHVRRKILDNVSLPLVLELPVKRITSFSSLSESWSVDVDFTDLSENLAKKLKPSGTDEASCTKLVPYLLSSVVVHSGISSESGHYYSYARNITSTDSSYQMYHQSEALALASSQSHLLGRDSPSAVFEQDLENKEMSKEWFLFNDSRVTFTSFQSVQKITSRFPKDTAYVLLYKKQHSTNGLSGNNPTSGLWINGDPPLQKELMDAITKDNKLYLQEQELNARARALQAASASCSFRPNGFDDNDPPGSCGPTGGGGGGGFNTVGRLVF
Outline: as §1

USP39 = target: T3, USP39 (UniProt Q53GS9)
T3 sequence (whole entry): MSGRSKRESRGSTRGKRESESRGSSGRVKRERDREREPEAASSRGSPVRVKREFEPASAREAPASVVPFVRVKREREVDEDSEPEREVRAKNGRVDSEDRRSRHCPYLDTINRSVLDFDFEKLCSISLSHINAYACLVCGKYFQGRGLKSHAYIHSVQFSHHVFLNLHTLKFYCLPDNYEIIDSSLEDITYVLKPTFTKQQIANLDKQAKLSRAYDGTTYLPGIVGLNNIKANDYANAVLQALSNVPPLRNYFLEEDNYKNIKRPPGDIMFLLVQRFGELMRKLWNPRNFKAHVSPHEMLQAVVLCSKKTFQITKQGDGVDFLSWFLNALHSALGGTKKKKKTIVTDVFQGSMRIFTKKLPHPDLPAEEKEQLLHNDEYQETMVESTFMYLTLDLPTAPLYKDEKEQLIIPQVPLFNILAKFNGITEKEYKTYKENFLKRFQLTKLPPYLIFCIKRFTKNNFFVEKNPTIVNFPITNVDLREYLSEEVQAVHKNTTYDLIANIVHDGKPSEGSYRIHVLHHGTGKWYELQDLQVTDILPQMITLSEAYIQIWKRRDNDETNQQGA
Outline: as §1

USP4 = target: T4, USP4 (UniProt Q13107)
T4 sequence (whole entry): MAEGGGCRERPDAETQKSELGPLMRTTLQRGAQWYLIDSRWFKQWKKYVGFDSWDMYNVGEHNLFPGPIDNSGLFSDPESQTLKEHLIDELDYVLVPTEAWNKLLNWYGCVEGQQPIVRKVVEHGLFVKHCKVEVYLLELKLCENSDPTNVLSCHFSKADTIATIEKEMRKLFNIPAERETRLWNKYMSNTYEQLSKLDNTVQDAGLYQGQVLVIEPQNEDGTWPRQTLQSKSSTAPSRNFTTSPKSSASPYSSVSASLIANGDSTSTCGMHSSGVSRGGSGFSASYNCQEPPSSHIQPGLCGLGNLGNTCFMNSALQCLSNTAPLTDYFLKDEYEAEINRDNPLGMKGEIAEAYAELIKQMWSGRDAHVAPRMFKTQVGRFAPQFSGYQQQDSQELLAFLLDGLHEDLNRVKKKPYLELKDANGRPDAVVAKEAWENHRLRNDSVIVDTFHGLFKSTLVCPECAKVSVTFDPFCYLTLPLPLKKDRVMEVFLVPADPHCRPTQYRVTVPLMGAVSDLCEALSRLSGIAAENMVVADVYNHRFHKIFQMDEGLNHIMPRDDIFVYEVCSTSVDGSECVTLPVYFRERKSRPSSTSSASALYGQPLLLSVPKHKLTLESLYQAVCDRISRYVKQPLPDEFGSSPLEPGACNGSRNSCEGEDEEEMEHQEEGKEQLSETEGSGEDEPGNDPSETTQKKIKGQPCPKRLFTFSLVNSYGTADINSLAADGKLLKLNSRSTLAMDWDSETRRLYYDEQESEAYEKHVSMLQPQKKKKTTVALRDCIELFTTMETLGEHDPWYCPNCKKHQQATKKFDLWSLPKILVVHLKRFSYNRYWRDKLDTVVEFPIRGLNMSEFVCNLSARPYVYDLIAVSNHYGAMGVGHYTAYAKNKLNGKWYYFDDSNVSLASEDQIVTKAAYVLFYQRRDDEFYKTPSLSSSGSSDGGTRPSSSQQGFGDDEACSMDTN
Outline: as §1

Measured: log2 ratio of Biotin-Ahx-Ub-VS probe labelling

Cl.O=C(CCl)NCc1ccnc(Oc2ccccc2F)c1
inactive: USP34 -0.267 | USP36 0.0203 | USP38 -0.00457 | USP39 0.295 | USP4 -0.0201
